Assay results reported in the supplement of paper PMC6897291.
Where a name gives a salt, the structure may show the parent alone.

The compounds below were run on RIVA (assay: growth inhibition by drug alone (1 - RLU/untreated control) (fraction); higher = stronger inhibition). Conditions: 10 nM; time (day): 3; 177Lu-lilotomab satetraxetan 0 ug/ml.
Outline: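 RIVA or U-2932 cells were left untreated or pretreated for 18 h with a radiolabelled anti-CD37 antibody conjugate (~600 MBq/mg) at 0.5 µg/ml for RIVA or 1 µg/ml for U-2932. The cells were then washed and seeded at 3,000 cells/well on plates pre-printed with the Selleck Cambridge Cancer Compound library, dosed at 10/100 nM for RIVA and 10/1,000 nM for U-2932. From day 3, RealTime-Glo luminescence was read daily after 1 h at 37°C. Growth inhibition was taken as one minus RLU over the mean of the untreated no-drug wells, of which there were 48 per plate.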

| Compound | growth inhibition by drug alone |
| --- | --- |
| COc1ccc(S(=O)(=O)Nc2cccnc2Nc2ccc(O)cc2)cc1 | -0.0856 |
| C[C@]12CCC(=O)C=C1CC[C@@H]1[C@@H]2[C@@H](O)C[C@@]2(C)[C@H]1CC[C@]2(O)C(=O)CO [Hydrocortisone (Cortisol)] | -0.0911 |
| COc1cc(OC2CCN(C)CC2)ccc1Nc1ncc2c(n1)n(C1CCCC1)c(=O)n2C | -0.233 |
| Nc1nc(F)nc2c1ncn2[C@@H]1O[C@H](CO)[C@@H](O)[C@@H]1O [Fludarabine (Fludara)] | 0.0792 |
| Nc1nc(Nc2ccc(S(N)(=O)=O)cc2)nn1C(=O)c1c(F)cccc1F | 0.09 |
| Nc1ncn([C@@H]2O[C@H](CO)[C@@H](O)[C@H]2O)c(=O)n1 [Azacitidine (Vidaza)] | -0.294 |
| COc1cc2nccc(Oc3ccc(NC(=O)NC4CC4)c(Cl)c3)c2cc1C(N)=O [E7080 (Lenvatinib)] | -0.272 |
| Nc1ccn([C@@H]2O[C@H](CO)[C@@H](O)[C@@H]2O)c(=O)n1 [Cytarabine] | -0.0997 |
| Nc1cccc2c1C(=O)N(C1CCC(=O)NC1=O)C2=O (stereo not drawn) [Pomalidomide] | -0.0396 |
| CN(C)c1nc(N(C)C)nc(N(C)C)n1 [Altretamine (Hexalen)] | -0.25 |
| Cc1[nH]c(/C=C2\C(=O)Nc3ccc(S(=O)(=O)N(C)c4cccc(Cl)c4)cc32)c(C)c1C(=O)N1CCN(C)CC1 | -0.187 |
| O=C(O[C@@H]1Cc2c(O)cc(O)cc2O[C@@H]1c1cc(O)c(O)c(O)c1)c1cc(O)c(O)c(O)c1 [(-)-Epigallocatechin gallate] | -0.0443 |
| CCc1c2c(nc3ccc(OC(=O)N4CCC(N5CCCCC5)CC4)cc13)-c1cc3c(c(=O)n1C2)COC(=O)[C@]3(O)CC [Irinotecan HCl Trihydrate (Campto)] | -0.0524 |
| S=C(NCc1ccc2c(c1)OCO2)N1CCN(c2ncnc3c2oc2ccccc23)CC1 [Amuvatinib (MP-470)] | 0.0683 |
| COc1ccc2c3n(c(=NC(=O)c4cccnc4)nc2c1OC)CCN3 | 0.159 |
| C#Cc1cccc(Nc2ncnc3cc(OCCOC)c(OCCOC)cc23)c1 [Erlotinib HCl] | 0.349 |
| Cc1ccc(-c2cc(C(F)(F)F)nn2-c2ccc(S(N)(=O)=O)cc2)cc1 [Celecoxib] | -0.101 |
| N#CC[C@H](C1CCCC1)n1cc(-c2ncnc3[nH]ccc23)cn1 | 0.0229 |
| CCc1cncnc1N1CCN(Cc2nc3ccc(C(F)(F)F)cc3[nH]2)CC1 | 0.00505 |

| Compound | growth inhibition by drug alone |
| --- | --- |
| CCN(CC)C(=S)SSC(=S)N(CC)CC [Disulfiram (Antabuse)] | -0.0278 |
| CC(C)[C@H](C(=O)Nc1ccc(C(=O)NO)cc1)c1ccccc1 | -0.0258 |
| CC(=O)O[C@]1(C(C)=O)CC[C@H]2[C@@H]3C=C(C)C4=CC(=O)CC[C@]4(C)[C@H]3CC[C@@]21C [Megestrol Acetate] | -0.0198 |
| COc1cc2ncnc(Nc3cccc(Br)c3)c2cc1OC | -0.0227 |
| N#Cc1ccc(C(c2ccc(C#N)cc2)n2cncn2)cc1 [Letrozole] | -0.194 |
| CC(=O)c1c(C)c2cnc(Nc3ccc(N4CCNCC4)cn3)nc2n(C2CCCC2)c1=O | -0.0338 |
| COc1cccc2c1C(=O)c1c(O)c3c(c(O)c1C2=O)C[C@@](O)(C(=O)CO)C[C@@H]3O[C@H]1C[C@H](N)[C@H](O)[C@H](C)O1 [Doxorubicin (Adriamycin)] | 0.198 |
| CC(C)(C)c1[nH]cnc1/C=c1\[nH]c(=O)/c(=C/c2ccccc2)[nH]c1=O [NPI-2358 (Plinabulin)] | 0.00478 |
| COc1cc(Nc2ncc3c(n2)-c2ccc(Cl)cc2C(c2c(F)cccc2OC)=NC3)ccc1C(=O)O [MLN8237 (Alisertib)] | -0.00668 |
| O=c1[nH]cc(F)c(=O)[nH]1 [Adrucil (Fluorouracil)] | -0.0691 |
| CC(C)c1ccc(Cn2ccc3c4c(N)nc(NC5CC5)nc4ccc32)cc1 | 0.0749 |
| CC/C(=C(\c1ccccc1)c1ccc(OCCN(C)C)cc1)c1ccccc1 [Tamoxifen Citrate (Nolvadex)] | 0.0612 |
| Cn1cc(C2=C(c3ccc(Cl)cc3Cl)C(=O)NC2=O)c2ccccc21 | -0.0583 |
| c1ccc(-c2nn3c(c2-c2ccnc4cc(OCCN5CCOCC5)ccc24)CCC3)nc1 | -0.0878 |
| O=C(NCCS(=O)(=O)c1ccc(C(F)(F)F)cn1)c1ccc(Cl)cc1 | -0.0219 |
| Cc1ccc(S(=O)(=O)C=CC#N)cc1 | 0.0697 |
| CCC1=C[C@@H]2CN(C1)Cc1c([nH]c3ccccc13)[C@@](C(=O)OC)(c1cc3c(cc1OC)N(C)[C@H]1[C@@](O)(C(=O)OC)[C@H](OC(C)=O)[C@]4(CC)C=CCN5CC[C@]31[C@@H]54)C2 [Vinorelbine (Navelbine)] | 0.907 |
| Cc1cc(Nc2cc(N3CCN(C)CC3)nc(/C=C/c3ccccc3)n2)n[nH]1 | -0.27 |
| CN(N=O)C(=O)N[C@@H](C=O)[C@@H](O)[C@H](O)[C@H](O)CO [Streptozotocin (Zanosar)] | -0.263 |
